Tests used:
Experiment in all cases: thermal shift delta Tm vs DMSO control; higher = stronger stabilization (binding)
Details in all cases: 12.5 µM; protein concentration 2 µM
[1] = system: LOC_OS02G45750-cb003
Outline: (§1)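 Compounds dissolved in DMSO were added to purified rice kinase domain constructs, which had been expressed in E. coli, for differential scanning fluorimetry. Each well held 19.5 μl of 2 μM kinase in 100 mM potassium phosphate pH 7.5, 150 mM NaCl, 10% glycerol and 5 × SYPRO Orange. Fluorescence was followed from 25°C to 95°C at a rate of 0.05°C/s. Shifts in Boltzmann-fitted melting temperature are triplicate means relative to DMSO-only protein.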

[2] = system: LOC_OS02G54510-cb004
Outline: as §1

[3] = system: LOC_OS03G04050-cb001
Outline: as §1

[4] = system: LOC_OS03G12390-cb001
Outline: as §1

[5] = system: LOC_OS03G27990-cb004
Outline: as §1

[6] = system: LOC_OS03G50450-cb001
Outline: as §1

[7] = system: LOC_OS03G50810-cb003
Outline: as §1

[8] = system: LOC_OS04G35114-cb001
Outline: as §1

[9] = system: T1, LOC_OS04G38480-cb003
T1 sequence (whole entry): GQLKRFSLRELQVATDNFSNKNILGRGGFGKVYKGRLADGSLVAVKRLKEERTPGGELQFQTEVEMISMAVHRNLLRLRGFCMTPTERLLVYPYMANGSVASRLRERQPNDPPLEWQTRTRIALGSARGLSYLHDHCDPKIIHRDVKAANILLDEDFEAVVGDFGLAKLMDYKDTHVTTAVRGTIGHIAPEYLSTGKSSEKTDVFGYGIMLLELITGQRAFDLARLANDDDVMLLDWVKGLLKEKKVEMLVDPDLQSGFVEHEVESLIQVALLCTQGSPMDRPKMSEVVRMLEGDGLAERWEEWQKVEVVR
Outline: as §1

[10] = system: T2, LOC_OS04G41100-cb001
T2 sequence (whole entry): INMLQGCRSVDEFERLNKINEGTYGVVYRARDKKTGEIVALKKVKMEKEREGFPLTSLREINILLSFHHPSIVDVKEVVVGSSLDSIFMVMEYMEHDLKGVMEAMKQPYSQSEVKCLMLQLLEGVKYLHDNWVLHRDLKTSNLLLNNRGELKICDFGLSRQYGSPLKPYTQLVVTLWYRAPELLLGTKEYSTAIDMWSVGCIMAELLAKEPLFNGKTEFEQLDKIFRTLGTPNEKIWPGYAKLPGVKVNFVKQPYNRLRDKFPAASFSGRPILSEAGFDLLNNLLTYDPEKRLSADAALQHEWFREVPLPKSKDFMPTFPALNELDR
Outline: as §1

[11] = system: LOC_OS04G57630-cb004
Outline: as §1

[12] = system: LOC_OS05G07850-cb002
Outline: as §1

[13] = system: LOC_OS05G16824-cb004
Outline: as §1

[14] = system: LOC_OS05G28520-cb001
Outline: as §1

[15] = system: LOC_OS05G30820-cb001
Outline: as §1

[16] = system: LOC_OS05G43570-cb004
Outline: as §1

[17] = system: LOC_OS06G16330-cb003
Sequence of LOC_OS06G16330-cb003 (as listed by the source): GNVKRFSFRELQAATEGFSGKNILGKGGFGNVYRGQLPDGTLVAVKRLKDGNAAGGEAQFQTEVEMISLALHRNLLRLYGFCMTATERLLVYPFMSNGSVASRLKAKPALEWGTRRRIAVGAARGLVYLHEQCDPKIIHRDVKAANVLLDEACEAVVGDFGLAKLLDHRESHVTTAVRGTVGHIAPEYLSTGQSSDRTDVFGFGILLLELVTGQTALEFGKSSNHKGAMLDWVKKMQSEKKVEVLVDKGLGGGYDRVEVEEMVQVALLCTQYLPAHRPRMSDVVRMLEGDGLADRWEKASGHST
Outline: as §1

[18] = system: T3, LOC_OS06G22820-cb001
T3 sequence (whole entry): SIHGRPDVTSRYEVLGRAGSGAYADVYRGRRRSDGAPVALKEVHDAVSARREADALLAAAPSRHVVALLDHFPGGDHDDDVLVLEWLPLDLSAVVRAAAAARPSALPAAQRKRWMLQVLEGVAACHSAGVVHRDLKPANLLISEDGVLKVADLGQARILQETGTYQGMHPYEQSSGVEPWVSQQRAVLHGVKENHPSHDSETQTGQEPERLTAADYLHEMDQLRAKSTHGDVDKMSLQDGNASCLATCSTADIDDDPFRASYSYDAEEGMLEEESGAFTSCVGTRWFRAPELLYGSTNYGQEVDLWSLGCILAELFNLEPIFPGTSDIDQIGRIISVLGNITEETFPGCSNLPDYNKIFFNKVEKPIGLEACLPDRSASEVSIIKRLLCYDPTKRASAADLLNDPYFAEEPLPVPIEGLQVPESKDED
Outline: as §1

[19] = system: LOC_OS07G06570-cb004
Outline: as §1

[20] = system: LOC_OS07G07230-cb001
Outline: as §1

| SMILES | thermal shift delta Tm [1] [°C] | thermal shift delta Tm [2] [°C] | thermal shift delta Tm [3] [°C] | thermal shift delta Tm [4] [°C] | thermal shift delta Tm [5] [°C] | thermal shift delta Tm [6] [°C] | thermal shift delta Tm [7] [°C] | thermal shift delta Tm [8] [°C] | thermal shift delta Tm [9] [°C] | thermal shift delta Tm [10] [°C] | thermal shift delta Tm [11] [°C] | thermal shift delta Tm [12] [°C] | thermal shift delta Tm [13] [°C] | thermal shift delta Tm [14] [°C] | thermal shift delta Tm [15] [°C] | thermal shift delta Tm [16] [°C] | thermal shift delta Tm [17] [°C] | thermal shift delta Tm [18] [°C] | thermal shift delta Tm [19] [°C] | thermal shift delta Tm [20] [°C] |
| --- | --- | --- | --- | --- | --- | --- | --- | --- | --- | --- | --- | --- | --- | --- | --- | --- | --- | --- | --- | --- |
| O=C(c1ccc(/C=C/c2n[nH]c3ccccc23)cc1)N1CCNCC1 | 14 | 0.61 | 0.27 | 6.79 | 6 | 4.25 | 4.42 | 8.77 | 2.61 | 0.96 | 3.95 | 9.5 | 10.5 | 2.59 | 1.8 | 0.66 | 7.34 | 0.53 | 1.15 | 0.03 |
| O=C1CCc2c(Oc3ccc4c(c3)[C@@H]3[C@H](O4)[C@H]3c3nc4cc(C(F)(F)F)ccc4[nH]3)ccnc2N1 [Lifirafenib (BGB-283)] | 2.06 | 5.22 | 0.52 | 0.76 | 0.6 | 0.51 | 0.57 | 0.81 | 3.35 | 0.63 | 5.81 | 9.47 | -0.92 | 0.64 | 0.42 | 1.09 | 2.37 | 1.16 | 1.23 | -0.15 |
| C1=N/C2=N/c3ccc(OCCN4CCCC4)c(c3)COC/C=C/COCc3cccc(c3)C(=C1)N2 [Pacritinib (SB1518)] | 8.5 | 3.05 | 0.14 | 4.32 | 4.35 | 3.76 | 7.67 | 10.9 | 3.66 | 5.39 | 4.36 | 12.8 | 7.5 | 3.33 | 0.55 | 0.68 | 10.1 | 0.41 | 1.64 | 0.85 |
| Cc1cc(Nc2cc(CN3CCOCC3)c3nc(C)c(Cc4ccc(Cl)cc4F)n3n2)n[nH]1 | 3.56 | 3.12 | -0.22 | 1.36 | 0.01 | 0.47 | 4.81 | 2.03 | 2.46 | 3.22 | 1.33 | 11.1 | 6.97 | 1.47 | 1.14 | 0.39 | 9.97 | -0.03 | 0.22 | -0.28 |
| NC1(c2ccc(-c3nc4ccn5c(=O)[nH]nc5c4cc3-c3ccccc3)cc2)CCC1 | -0.2 | 0.21 | 0.25 | -0.32 | 0.81 | 0.2 | -0.2 | 0.61 | -0.22 | 0.57 | -0.22 | 1.31 | -1.83 | 0.28 | 0.4 | 0.14 | 0.62 | 0.61 | 0.66 | 0.17 |
